Assay outcomes from PubChem BioAssay.
Compounds with a hit are over-represented: about 3.4% of the library has one in this group of screens.
sPLA2-III inh: Blocks human group III sPLA2 activity. QFRET BODIPY PC-A2 liposome hydrolysis, fluorescence. Q9NZ20. AID 743126. inhibition, % at 12.2 µM. actives 0.56% (n = 370,000);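 active = inhibition above mean plus 3 SD of compounds lying within the high and low control bounds, cut at about 19% in these data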;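 note: 0% = median of test compound wells and 100% = no enzyme DMSO wells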
PLC-beta3 inh: inhibitors of human phospholipase C beta3; Q01970; Purified PLC-beta3, fluorogenic substrate, fluorescence; inhibition, % at 12.2 µM; actives 0.18% (n = 370,000); AID 720704; in the data active = inhibition above about 11%;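 note: 0% = median of compound wells on plate and 100% = full blocker control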
ADAM10 inh: inhibits human ADAM10; inhibition, % at 7 µM; actives 0.62% (n = 370,000); AID 720582; recombinant ADAM10, EDANS/DABCYL FRET peptide cleavage, 3 h;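 active = inhibition above a per-campaign cutoff equal to the mean of compounds falling between control-based bounds plus 3 SD, cut at about 20% in these data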;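 note: 0% = DMSO wells while the 100% control is not disclosed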
ADAM17 inh: inhibits human ADAM17 | P78536 | actives 0.83% (n = 370,000) | recombinant ADAM17, EDANS/DABCYL FRET peptide cleavage | inhibition, % at 6.95 µM;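 active = inhibition above the mean of compounds lying between control limits plus 3 SD, set per campaign, cut at about 8.5% in these data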;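 note: 0% = DMSO-only wells as the low control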
PLCg1 inh: inhibitors of human phospholipase C gamma1; inhibition, % at 12.2 µM; purified PLC-gamma1, fluorogenic substrate, fluorescence; actives 0.84% (n = 370,000); P19174; in the data active = inhibition above about 9.5%
KLK7 zymogen act: activates the human kallikrein-7 zymogen; actives 0.9% (n = 370,000); activation, % at 7 µM; purified proKLK7, EDANS-DABCYL substrate fluorescence; 100% is mature enzyme control, 0% vehicle; P49862;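 active = activation above the mean of all tested compounds plus 3 SD, computed per campaign excluding outliers beyond control limits, cut at about 13% in these data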
Target sequence (P49862 whole entry, looked up): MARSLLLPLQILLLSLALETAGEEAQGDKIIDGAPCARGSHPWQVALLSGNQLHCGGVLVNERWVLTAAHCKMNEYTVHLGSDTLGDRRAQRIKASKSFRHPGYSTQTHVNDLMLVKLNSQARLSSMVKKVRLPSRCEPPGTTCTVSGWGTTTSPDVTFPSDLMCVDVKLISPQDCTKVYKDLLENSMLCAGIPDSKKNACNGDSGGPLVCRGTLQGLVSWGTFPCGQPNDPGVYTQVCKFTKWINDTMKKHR
sPLA2 confirm: human GIII-sPLA2 inhibition, confirmation; AID 743280; inhibition, % at 12.2 µM; recombinant hGIII-sPLA2, BODIPY PC-A2 QFRET fluorescence; actives 34% (n = 2,000); shares compounds with sPLA2-III inh;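 active = mean inhibition across triplicates above the hit cutoff set in the earlier primary screen, cut at about 19% in these data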;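 note: 0% = enzyme with DMSO and 100% = DMSO wells lacking enzyme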
BODIPY interf: counter-screen for HGIII-sPLA2 inhibitors: 535nm fluorescence interference; shares compounds with sPLA2-III inh; BODIPY FL product fluorescence interference, QFRET; inhibition, % at 12.2 µM; actives 8.5% (n = 2,000); AID 743282;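 active = average inhibition above the solvent-only control mean plus 3 SD, cut at about 6% in these data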;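 note: 0% = DMSO with substrate plus product and 100% = DMSO with substrate alone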
BODIPY interf DR: interferes with 535nm fluorescence in dose response counter-screen. shares compounds with sPLA2-III inh. BODIPY FL product fluorescence interference, cell-free. IC50, µM. 240 tested, under 10 active. AID 743455;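 active = IC50 at or below 10 µM; inactive = IC50 above 10 µM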
Starred values were filed as active, the others as inactive; . = not tested or not shown.

SMILES	sPLA2-III inh	PLC-beta3 inh	ADAM10 inh	ADAM17 inh	PLCg1 inh	KLK7 zymogen act	sPLA2 confirm	BODIPY interf	others
CCn1c(Cc2cccs2)nnc1SCC(=O)Nc1ccc(Cl)cc1C	-11	2	-4	2	-3	0	.	.
CN(C)c1ccc(C=c2c3cc([N+](=O)[O-])ccc3n3c2cc(-c2ccccc2)[n+]3C)cc1	48*	9	-11	3	5	-1	98*	-9	BODIPY interf DR=>122
CC(C)(C)c1ccc(OCCCC(=O)Nc2cccc(S(=O)(=O)N3CCOCC3)c2)cc1	-28	-11	11	5	2	0	.	.
N#CCC[C@H]1CC[C@]2(CCCN(Cc3cccc4ccccc34)C2)O1	-2	2	1	0	-1	0	.	.
COC(CNC(=O)[C@H](Cc1c[nH]c2ccccc12)NC1(C(=O)NCc2ccccc2)CCCCC1)OC	-55	2	-1	-1	0	.	.	.
Cc1cc(Br)cc(/C=N/NC(=O)c2ccc3c(c2)OCO3)c1O	36*	-41	-4	-5	-26	-8	40*	2	BODIPY interf DR=>122
COCCNC(=O)C[C@H]1CC[C@H]2[C@@H](COc3ccc(NS(=O)(=O)c4ccc(Cl)cc4)cc3C(=O)N2C)O1	-7	8	3	-1	8	0	.	.
CCCC(=O)NC(=S)Nc1nc(-c2ccc(OC)cc2)cs1	23*	-1	4	2	0	0	24*	-1
Cc1ccccc1Nc1ccc(S(=O)(=O)N2CCOCC2)cc1[N+](=O)[O-]	20*	2	4	-3	6	0	7	-9
O=C(CCSCCc1ccccn1)Nc1cc(F)ccc1F	19*	0	-9	4	5	0	1	-7
Cc1ccc(NC(=O)CSCc2ccco2)cc1	1	-2	0	-3	1	-1	.	.
O=C(OC[C@@H]1CCCN2CCCC[C@H]12)c1cc2ccccc2oc1=O	20*	-17	-65	-15	-12	-8	2	-7
O=C(N/N=C/c1cccnc1)c1ccccc1[N+](=O)[O-]	19*	4	-5	-5	-2	-1	5	-2
CC(C)CNS(=O)(=O)/C=C/c1ccc(F)cc1CNC(=O)OC(C)(C)C	-2	4	2	0	2	0	.	.
CN(C)C=NC1=NN(c2cccc(C(F)(F)F)c2)CC1	21*	5	-12	-8	6	0	-5	-3
O=C(NC(=S)NNC(=O)c1ccccc1O)c1ccc(F)cc1	35*	-10	9	1	-4	-1	31*	0
NC(c1csc(Nc2nncc3ccccc23)n1)C1CCCCC1 (configuration not stated)	20*	-76	-37	-10	-57	0	8	-21
CCOC(=O)N1CCN(S(=O)(=O)c2ccc(C(=O)NNc3nc4c(C)cccc4s3)cc2)CC1	33*	-88	8	8	-70	-1	39*	-1	BODIPY interf DR=>122
C[C@@H]1CCCN1c1ccc2c(c1)OCCCN(C1CC1)S2(=O)=O	-3	2	1	-3	2	0	.	.
CCC(=O)N1CCc2cc(Br)c(S(=O)(=O)N3CCCC(C(=O)NC(C)(C)C)C3)cc21 (configuration not stated)	0	0	1	0	1	0	.	.
O=C1NC(Cc2cnc[nH]2)C(=O)N2CCCC12 (configuration not stated)	1	6	-15	-4	2	0	.	.
CN(Cc1ccccc1)C(=O)OCc1cn(Cc2ccccc2C(F)(F)F)nn1	-7	-2	5	2	0	0	.	.
O=C(CCl)NNC(=O)c1c(O)c2ccccc2[nH]c1=O	23*	-10	-10	-6	-3	0	4	-4
CC1CN(C(=S)NC(=O)c2ccco2)CC(C)O1 (configuration not stated)	22*	0	-12	3	0	0	0	-3
O=C(CNc1cccc(S(=O)(=O)N2CCCC2)c1)Nc1ccc(C(F)(F)F)cc1	-32	-1	11	6	1	0	.	.
SMILES	sPLA2-III inh	PLC-beta3 inh	ADAM10 inh	ADAM17 inh	PLCg1 inh	KLK7 zymogen act	sPLA2 confirm	BODIPY interf	others
CCS(=O)(=O)Nc1ccc2c(c1)C(=O)N(C)[C@@H]1CC[C@H](CC(=O)NCCCN3CCOCC3)O[C@H]1CO2	9	5	5	2	2	0	.	.
CS(=O)(=O)N1CCCC(C(=O)NCc2cccs2)C1 (configuration not stated)	20*	-1	2	-4	3	0	-3	-1
CS(=O)(=O)N1CCCC(C(=O)NCc2ccco2)C1 (configuration not stated)	20*	2	-20	-7	9	0	-1	-4
COc1ccc(C(=O)NC(=S)NNC(=O)c2ccncc2)cc1Br	29*	-41	-11	-9	-32	-1	26*	4
OCCN=Cc1c(O)[nH]c2ccccc12	6	6	3	-3	3	0	.	.
Cc1cc(N2CCCC2)ccc1NC(=O)COc1cccc(C(F)(F)F)c1	22*	-8	3	5	2	1	35*	3	BODIPY interf DR=>122
Cc1ccccc1CSCC(=O)NNC(=S)NCC1CCCO1 (configuration not stated)	24*	-2	2	2	4	0	19	4
CCNC1CCS(=O)(=O)C1 (configuration not stated)	22*	-6	4	-5	1	0	2	-3
CCCn1c(=S)[nH]c2cc(Cl)ccc21	21*	-13	3	-6	-2	-1	9	-5
CN1[C@@H](Cc2ccccc2)COc2cccc(F)c2S1(=O)=O	-8	3	2	-1	0	0	.	.
O=C(Nc1nc2ccccc2[nH]1)c1ccc(F)cc1	-5	4	0	-6	0	0	.	.
O=C(O)c1ccc(N(Cc2ccccc2)S(=O)(=O)c2ccccc2)cc1	1	2	-5	-1	-2	0	.	.
O=C(COC(=O)c1cccc(S(=O)(=O)N2CCCCCC2)c1)Nc1ccccc1C(F)(F)F	1	2	1	2	0	0	.	.
CC(C)CC1NC(=O)c2ccc(Cl)cc2-n2c1nc1ccc(F)cc1c2=O (configuration not stated)	-7	-2	3	-4	-3	0	.	.
Cc1cc(=O)[nH]c(SCC(=O)N2CCCC2)n1	20*	-7	-18	3	2	0	0	-7
